Source: PubChem BioAssay (Tox21)
Inconclusive results are not listed. A call without a number means that no potency is given here. Calls of active or inactive are those of the source. Calls come from the whole dose curve; as a rule, active = well fitted activation curve with a large enough effect in the repeat runs; inconclusive = weak or mixed curves; inactive = flat fitted curve, though single readings scatter.

molecular target: Nuclear receptor subfamily 1 group I member 2 (Homo sapiens) (UniProt O75469); assay: Human pregnane X receptor (PXR) activation by small molecules, qHTS assay (AID 1346985); conditions: DPX-2 HepG2 CYP3A4-luciferase, 24 h; series mostly up to 38.3 µM; note: nearly all actives have a fitted effect of over 40% in size
Source text: National Center for Advancing Translational Sciences [NCATS]
NIH Chemical Genomics Center [NCGC]
U.S. Environmental Protection Agency [EPA]
National Institutes of Environmental Health Sciences [NIEHS]
National Toxicology Program [NTP]
The Pregnane X receptor (PXR), a ligand activated nuclear receptor plays a critical role in the regulation of genes involved in drug metabolism and transporters. Activation of PXR may be involved in the unwanted adverse drug-drug interactions. […] Therefore, identification of compounds with the potential for PXR activation can be of importance in improving the efficacy of drugs with less toxicity and avoiding drug-drug interactions.
DPX-2 (Puracyp, Inc.) cell lines, used for screening against human PXR activation has HepG2 cells co-transfected with a PXR response element and a luciferase construct containing CYP3A4 promoter. Increase in luciferase activity can be used to identify the compounds that activate the PXR pathway.
DPX-2 cells were dispensed at 2,000 cells per well in 5uL of assay medium into white, solid-bottom 1536-well plates using a Multidrop Combi dispenser (Thermo Scientific). The assay plates were incubated at 37C for 5hr before transferring 23nL of test compounds dissolved in DMSO and positive control via Pintool station (Wako). The assay plates were incubated at 37C for 24hr. Then 5ul One-Glo assay reagent (Promega) was added to each plate by a Flying Reagent Dispenser (FRD, Aurora Discovery) and following 30 min incubation at room temperature, luciferase activity was quantified on a ViewLux plate reader (Perkin Elmer).
Potency is the fitted concentration of half-maximal effect.

Compound	Potency
O=c1[nH]c2cc(C(F)(F)F)c(N3CCOCC3)cc2n(CP(=O)(O)O)c1=O	inactive
COc1cc(NC(C)CCCN)c2ncccc2c1 (stereo not given)	inactive
CC(C)(C(=O)c1cccnc1)c1cccnc1	inactive
O=C(O)CNC(=O)c1ccccc1I	inactive
CC[C@H]1OC(=O)[C@H](C)[C@@H](O[C@H]2C[C@@](C)(OC)[C@@H](O)[C@H](C)O2)[C@H](C)[C@@H](O[C@@H]2O[C@H](C)C[C@H](N(C)C)[C@H]2O)[C@](C)(O)C[C@@H](C)/C(=N\OCOCCOC)[C@H](C)[C@@H](O)[C@]1(C)O	inactive
COc1ccc(CCN(C)CCCN2CCc3cc(OC)c(OC)cc3CC2=O)cc1OC	inactive
COc1cc(NCc2ccc3nc(N)nc(N)c3c2C)cc(OC)c1OC	inactive
CC[C@H]1OC(=O)[C@H](C)[C@@H](O[C@H]2C[C@@](C)(OC)[C@@H](O)[C@H](C)O2)[C@H](C)[C@@H](O[C@@H]2O[C@H](C)C[C@H](N(C)C)[C@H]2O)[C@](C)(O)C[C@@H](C)CN(C)[C@H](C)[C@@H](O)[C@]1(C)O	inactive
O=C(NC(Cc1cc(=O)[nH]c2ccccc12)C(=O)O)c1ccc(Cl)cc1 (stereo not given)	inactive
C=CC(=O)O	inactive
Cc1c[nH]c2ccccc12	inactive
CC(C)Cc1ccc(CC(=O)O)cc1	inactive
CCCCCCCCCCCC(=O)OCC(O)CO (stereo not given)	inactive
C[C@@H]1[C@H](O)[C@@H](C)/C=C/C=C\C=C\C=C\C=C\C=C\C=C\[C@H](O[C@@H]2O[C@H](C)[C@@H](O)[C@H](N)[C@@H]2O)C[C@@H]2O[C@](O)(C[C@@H](O)C[C@@H](O)[C@H](O)CC[C@@H](O)C[C@@H](O)CC(=O)O[C@H]1C)C[C@H](O)[C@H]2C(=O)O (stereo in doubt)	inactive
O=C1CC[C@@H](C(=O)O)N1	inactive
COc1ccc(-c2cc(C(F)F)nn2-c2ccc(S(N)(=O)=O)cc2)cc1F	inactive
Cc1ccc(S(=O)(=O)NC(=O)NC2CCCCC2)cc1	inactive
CC(=O)Oc1cccc(O)c1	inactive
Nc1ccc(S(=O)(=O)NCc2ccccc2)cc1	inactive
CC(=O)OC(C)C[N+](C)(C)C (stereo not given)	inactive

Compound	Potency
CCN(CC)CCOc1ccccc1C(=O)CCc1ccccc1	15.8 µM (active)
O=C(Nc1ccc(C(=O)O)c(O)c1)c1ccccc1	inactive
CC(C)C1CCC(C(=O)N[C@H](Cc2ccccc2)C(=O)O)CC1 (stereo not given in full)	inactive
COc1ccc(/C=C/C(=O)c2ccc(OC)cc2OC)cc1	22.4 µM (active)
CC[C@H]1OC(=O)[C@H](C)[C@@H](O[C@H]2C[C@@](C)(OC)[C@@H](O)[C@H](C)O2)[C@H](C)[C@@H](O[C@@H]2O[C@H](C)C[C@H](N(C)C)[C@H]2O)[C@](C)(O)C[C@@H](C)C(=O)[C@H](C)[C@@H](O)[C@]1(C)O	inactive
CNC1CCCN(c2c(F)cc3c(=O)c(C(=O)O)cn(C4CC4)c3c2OC)C1 (stereo not given)	inactive
CC(C)(C)NCC(O)COc1cccc2c1C[C@H](O)[C@H](O)C2 (stereo not given in full)	inactive
CCCCC(CC)COS(=O)(=O)O (stereo not given)	inactive
c1ccc2sc(SSc3nc4ccccc4s3)nc2c1	inactive
Cc1cn([C@H]2C[C@H](F)[C@@H](CO)O2)c(=O)[nH]c1=O	inactive
CCOC(=O)c1c(N)sc2c1CCN(Cc1ccccc1)C2	inactive
CCCCC[C@H](O)/C=C/[C@H]1[C@H](O)CC(=O)[C@@H]1C/C=C\CCCC(=O)O	inactive
CC(=O)N[C@@H](Cc1ccc(O)cc1)C(=O)O	inactive
COc1ccc(C(=O)NCc2ccc(OCCN(C)C)cc2)cc1OC	inactive
CNc1c2c(nn1C)CCCC2	inactive
CC[C@@H](CO)NCCN[C@@H](CC)CO	inactive
CCN(CC)C(=O)/C(C#N)=C/c1cc(O)c(O)c([N+](=O)[O-])c1	inactive
CCN(CC)C(=O)N1CCN(C)CC1	inactive
O=C(O)CCC(=O)c1ccc(-c2ccccc2)cc1	inactive
CCN(CC)CCOC(=O)C(c1ccccc1)c1ccccc1	inactive
